JMJD2E inh: JMJD2E (human) inhibition; JMJD2E catalytic domain, FDH-coupled NADH fluorescence (FDH is formaldehyde dehydrogenase); 230,000 compounds, 1.6% hits; Potency, µM (series often up to 57.1 µM), for inactives: at the highest dose activity change, negative = inhibition, hits mostly inhibitors; B2RXH2; active means well fitted inhibition curve with a large enough effect, not every such curve was filed as active; inconclusive means small, poorly fitted or top-dose-only effect, or another doubt; inactive means no such curve, though single readings can be large or run the other way;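 further: potency means the concentration at half of the fitted maximal effect; 0% = wells with enzyme and -100% = buffer wells without enzyme; nearly all actives have a fitted effect of over 50% in size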
Target sequence (B2RXH2 1-337 limits assumed): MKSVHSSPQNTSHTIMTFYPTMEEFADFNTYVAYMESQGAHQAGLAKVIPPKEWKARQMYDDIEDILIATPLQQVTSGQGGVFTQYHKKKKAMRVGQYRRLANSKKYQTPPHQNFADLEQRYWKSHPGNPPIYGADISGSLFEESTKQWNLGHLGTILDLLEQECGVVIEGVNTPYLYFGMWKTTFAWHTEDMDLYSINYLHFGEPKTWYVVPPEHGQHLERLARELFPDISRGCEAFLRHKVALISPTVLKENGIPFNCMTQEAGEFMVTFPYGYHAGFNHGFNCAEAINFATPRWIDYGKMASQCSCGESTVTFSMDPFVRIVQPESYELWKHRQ
FBPA coupling cs: coupling enzyme interference in Giardia aldolase counter-screen; coupling enzyme system counterscreen, AmpLite Red fluorescence; AID 2472; 290,000 compounds, 0.67% hits; activity change, negative = inhibition, % at 58.2 µM, hits read low; in the data active means activity change below about -30%
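Counterscreen lacking aldolase: glyceraldehyde-3-phosphate coupling-enzyme reagent preincubated 10 min at RT with compound (at 57.5 uM final), then substrate/coupling system with AmpLite Red added; fluorescence read at 525/598 nm after 20 min RT.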
Tau fluor cs: counter-screen for tau fibril formation inhibitors | 280,000 compounds, 0.93% hits | tau K18 P301L Alexa594 fluorescence, heparin fibrillization | AID 1463 | Potency, µM (highest dose often 57.7 µM), without a hit: top-dose activity change, negative = decrease; further: potency means the concentration at half of the fitted maximal effect; nearly all actives have a fitted effect of over 55% in size
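Human tau K18 P301L (15 uM unlabeled, 0.24 uM Alexa 594-labeled) in 100 mM sodium acetate pH 7 with 20 uM heparin, 6 hr at 37 C. ThT 30 uM added, 1 hr ambient; Alexa 594 FP and total fluorescence read at 555/632 nm.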
Tau ThT inhib: blocks human tau fibril formation measured by thioflavin T; P10636; recombinant tau K18 P301L (four-repeat tau fragment), heparin-induced fibrillization, ThT fluorescence; Potency, µM (doses to about 57.4 µM), inactives show top-dose activity, negative = inhibition, actives largely listed as inhibitors; 270,000 compounds, 2.1% hits; further: potency means the concentration at half of the fitted maximal effect; nearly all actives have a fitted effect of over 55% in size
Target sequence (P10636 561-689 P618L limits assumed): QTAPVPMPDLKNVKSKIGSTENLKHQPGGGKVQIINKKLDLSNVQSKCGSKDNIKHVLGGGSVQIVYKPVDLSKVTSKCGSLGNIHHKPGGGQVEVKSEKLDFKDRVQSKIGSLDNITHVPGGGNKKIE
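Aggregation was driven by heparin (20 uM final) acting on recombinant tau […] bearing P301L in 100 mM sodium acetate pH 7; fibrils were detected with Thioflavin T.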
Tau fibril FP: inhibitors of human tau fibril formation; Potency, µM (titrated, usually from 57.7 µM), for inactives: top-dose activity, negative = inhibition, usual class: inhibitors; 280,000 compounds, 0.39% hits; K18 P301L tau heparin fibrillization, Alexa594 FP, 6 h; P10636; further: potency means the concentration at half of the fitted maximal effect; nearly all actives have a fitted effect of over 55% in size
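K18 P301L tau (15 uM unlabeled/0.24 uM Alexa 594-labeled, final) + compound + heparin 20 uM final; 100 mM NaOAc pH 7; 6 hr 37 C; ThT 30 uM final added, 1 hr RT; FP ex 555/em 632 nm.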
* hit, by the source's call; ? = inconclusive; . = no result given; [ ] = another dose, or the depositor's remark. Compounds with a hit are over-represented: about 3% of the library has one in this group of screens. Unless noted, the call rests on the fitted dose curve; in most records, active means well fitted curve in the direction sought with a large enough effect; inconclusive means small, poorly fitted or top-dose-only effect, or another doubt; inactive means no such curve, though single readings can be large; an effect the other way counts as inactive or inconclusive. Unless noted, on the % scale 0 is the no-effect control and ±100 the full control effect.

SMILES | JMJD2E inh | FBPA coupling cs | Tau fluor cs | Tau ThT inhib | Tau fibril FP
O=C(CCC1N=C2c3ccccc3N=C(SCc3ccc(F)cc3)N2C1=O)NCc1ccc(F)cc1 (configuration not stated) | . | . | 5% | 0% | -3%
O=c1c(O)c(-c2ccc(O)c(O)c2)oc2ccccc12 | 10µM* | -9 | ? | 14µM* | 10%
CCSc1c(C(=O)NC)ccc2c1C(=O)c1ccccc1C2=O | -3% | . | -9% | ? | 6%
Cc1nnc(SCc2ccccc2)c2cc3sccc3n12 | . | . | -26% | 22µM* | ?
CCC[C@@H]1NC(=O)[C@@H](NC(C)=O)CSSC[C@@H](C(N)=O)NC(=O)CNC(=O)[C@H](Cc2c[nH]c3ccccc23)NC(=O)[C@H](CCCN=C(N)N)NC(=O)[C@H](Cc2ccc3ccccc3c2)NC(=O)[C@H](Cc2cnc[nH]2)NC(=O)[C@H](CCCN=C(N)N)NC1=O | . | 7 | . | . | .
CCCNC(=O)Cn1sc2nc(C)cc(C)c2c1=O | ? | 5 | -23% | . | 16µM*
CC(=O)Nc1cccc(-c2csc(Nc3ccc(C)cn3)n2)c1 | -8% | 0 | 14µM*[quencher] | ? | 14%
CCN(CC)c1ccc(NC(=O)/C=C\c2ccccc2Cl)cc1 | -6% | 0 | 8.9µM*[quencher] | 4µM* | 23%
CCOC(=O)c1c(-c2ccco2)csc1N | -28% | -31* | -7% | -15% | 5%
CCOC(=O)c1ccc(NC(=S)NCCc2ccccc2)cc1 | -28% | -1 | ? | ? | 2%
COc1ccc(NC(=S)c2ccc3ccccc3n2)cc1 | . | -1 | . | . | .
NS(=O)(=O)c1ccc(O)c(NC(=O)c2ccc([N+](=O)[O-])o2)c1 | ? | -1 | -18% | 25µM* | 18µM*
O=C(Cc1cccs1)N/N=C/c1ccccc1 | 7% | 1 | -13% | -11% | -9%
COc1cccc(C2CC(=O)N3CN(c4ccccc4F)CSC3=C2C#N)c1 (configuration not stated) | ? | -10 | -15% | ? | -8%
CN1/C(=C/C2CC(=O)NC2=O)C(C)(C)c2ccccc21 (configuration not stated) | ? | -5 | -19% | 28µM* | ?
CCOC(=O)c1c(-c2cccc3ccccc23)csc1NC(=O)C1C2CCC(O2)C1C(=O)O (configuration not stated) | ? | 7 | -4% | -17% | -10%
C#CCOCCOCCOCCNc1nc(N2CCN(C(=O)[C@H](CCCCN)n3cc([C@@H](N)CC(C)C)nn3)CC2)nc(N2CCN(C(=O)[C@H](CCCCN)n3cc([C@@H](N)CC(C)C)nn3)CC2)n1 | 7% | 3 | 12% | -3% | 8%
FC(F)(F)c1nc2ccccc2nc1N/N=C\c1ccccc1 | ? | -4 | ? | 14µM* | 1%
CC(C)C[C@H](NC(=O)[C@H](Cc1ccccc1)NC(=O)[C@H](Cc1ccccc1)NC(=O)[C@@H](N)CO)C(=O)N[C@@H](CCCN=C(N)N)C(=O)N[C@@H](CC(N)=O)C(=O)O | . | 4 | . | . | .
COc1cc(O)c2c(=O)c(O)c(-c3ccc(O)c(O)c3)oc2c1 | 22µM* | 1 | 20µM*[quencher] | 5µM* | -2%
COC(=O)c1cn(CC(=O)N2C(C)CCCC2C)c2ccccc12 (configuration not stated) | 4% | 4 | -5% | -4% | -2%
CC(C)(C)c1ccc(NC(=O)CSc2nnc(-c3n[nH]c4ccccc34)o2)cc1 | 6% | -4 | ? | -8% | 32µM*
O=C(N/N=C/c1ccc(O)cc1O)C(=O)N/N=C/c1ccc(O)cc1O | . | 0 | . | . | .
CN1CCC(=C2c3ccccc3C(O)c3ccccc32)CC1 (configuration not stated) | 5% | 0 | -13% | . | 4%
CN(C)c1ccc(CNC(=O)CN(C)S(=O)(=O)c2ccc3c(c2)c(=O)n(C)c(=O)n3C)cc1 | . | . | -12% | -8% | -7%
SMILES | JMJD2E inh | FBPA coupling cs | Tau fluor cs | Tau ThT inhib | Tau fibril FP
CCSc1ncc(Cl)c(C(=O)Nc2c(C(=O)Nc3cccc(C)c3)oc3ccccc23)n1 | . | . | -11% | 4% | -9%
COc1ccccc1-c1cc2nc(C)c(CCC(=O)NCc3cccc(Cl)c3)c(C)n2n1 | . | . | -15% | -13% | -3%
Nc1cccc(Nc2nc(OC(C(F)(F)F)C(F)(F)F)nc(OC(C(F)(F)F)C(F)(F)F)n2)c1 | -7% | -19 | 14µM*[quencher] | 4% | 12%
CCc1cc(C(c2ccc(F)cc2)N2CCOCC2)c(NC(=O)c2ccccc2)s1 (configuration not stated) | -11% | . | ? | 32µM* | -9%
O=C1C(=O)c2ccc(-c3ccccc3)cc2-c2ccccc21 | -1% | -72* | -18% | 1.3µM* | ?
Cc1ccc2[nH]c(-c3cccc(F)c3)cc(=O)c2c1 | ? | -1 | -24%[126 µM] | -18%[126 µM] | ?
Cc1ccc2nsnc2c1NC(=S)NC(=O)c1ccco1 | 2% | -45* | -5% | -9% | 4%
O=C(Cn1c(=O)nc(-c2ccccc2)c2ccccc21)NCc1ccccc1Cl | . | . | 5% | -1% | 3%
COc1ccc(S(=O)(=O)n2nc(C)c(S(=O)(=O)N3CCC(C)CC3)c2C)cc1C | . | . | 1% | 0% | -4%
C#Cc1cccc(Nc2ncnc3cc(OC)c(OC)cc23)c1 | . | . | -21% | ? | ?
CCOC(=O)c1nnn(-c2ccc(OC)cc2)c1N | 5% | 0 | -2% | -5% | -2%
C=C1c2ccccc2O[C@H](C(=O)OCC)C1OC (mixture of isomers) | . | -2 | -2%[126 µM] | -13%[126 µM] | 0%[126 µM]
Cc1cc(I)ccc1Nc1c(C(=O)NOCC2CC2)cc(F)c(F)c1F | . | 3 | . | . | .
CCCCOc1ccc(C(=O)Nc2ccc(N3CCN(C(C)=O)CC3)cc2)cc1 | 16% | 0 | -23% | ? | ?
C=CCS(=O)(=O)c1cccc2cccnc12 | ? | -34* | 6% | 10% | -1%
CC(Oc1ccc(Cl)cc1)C(=O)NNC(=S)NC(=O)c1ccco1 (configuration not stated) | 20µM* | 6 | -19% | ? | -15%
Cc1cccc(N2C(S)=C(C#N)C(=O)NC2c2cccs2)c1 (configuration not stated) | -15% | 8 | -29% | 32µM* | ?
Cc1oc2c(c1C(=O)c1ccccc1)C(=O)C(=O)c1ccccc1-2 | ? | -78* | -22% | 7.9µM* | ?
O=[N+]([O-])c1c(NCc2ccccc2)cc(N2CCc3ccccc3C2)c2nonc12 | 0% | -40* | -12% | ? | -8%
CN(C)c1cccc2c1c(NC(=O)c1ccc(F)cc1)nn2C | -4% | -28 | -9% | -12% | -1%
COc1cc(/C=N/N(C)c2ccccc2)cc(Cl)c1O | -2% | -7 | 14µM*[quencher] | ? | ?
COc1cccc(CNC(=O)c2cc(C)nc3c2c(C)nn3-c2cccc(F)c2)c1 | . | . | ? | -17% | -18%
Cc1cccc(NC(=S)NNC(=O)c2cccc([N+](=O)[O-])c2)c1 | 4% | 3 | -23% | ? | 10%

Assay outcomes from PubChem BioAssay.
